Test results reported in PubChem BioAssay (NCATS).
Results filed as inconclusive are left out. Active and inactive are the calls of the source. The call rests on the fitted dose curve; in most records, active means well fitted curve in the direction sought with a large enough effect; inconclusive means small, poorly fitted or top-dose-only effect, or another doubt; inactive means no such curve, though single readings can be large; an effect the other way counts as inactive or inconclusive.

Assays:
CRL-7250 = normal cell line; assay: Cytotoxic Profiling of Annotated Libraries Using Quantitative High-Throughput Screening (AID 1296008); details: Five cell lines viability, CellTiter-Glo ATP luminescence, 48-72 h; max response: active compounds read low; further: nearly all actives have a fitted effect of over 60% in size; on max response: on the % scale 0 is the no-effect control and ±100 the full control effect
Summary of the method: (§1)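 Cytotoxicity was measured as CellTiter-Glo ATP luminescence, read after 10 min at room temperature. Compound treatment of the cells lasted 48 or 72 hr at 37 degrees Celsius in a qHTS format.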

HaCat [1] = assay: as above; details: Five cell lines viability, CellTiter-Glo ATP luminescence, 48-72 h; max response: active compounds read low
Summary of the method: as §1

KB-3-1 = assay: as above; details: Five cell lines viability, CellTiter-Glo ATP luminescence, 48-72 h; max response: active compounds read low
Summary of the method: as §1

NIH3T3 [2] = assay: as above; details: Five cell lines viability, CellTiter-Glo ATP luminescence, 48-72 h; max response: active compounds read low
Summary of the method: as §1

HACAT [3] = assay: qHTS assay to identify novel small-molecules to repurpose for Merkel cell carcinoma treatment (AID 1296009); details: MCC and control cell lines, CellTiter-Glo viability, 72 h; at 44.8 µM (top of the series) unless noted; further: nearly all actives have a fitted effect of over 60% in size
Summary of the method: (§2)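 Cell viability measured by CellTiter-Glo following 72 hr compound treatment at 37 degree celsius, with NPC and MIPE libraries tested in 8- and 11-point concentration series.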

C33A = assay: Primary qHTS to identify gynecologic anti-cancer compounds using libraries of approved drugs and bioactive compounds (AID 1345084); details: Gynecologic cancer cell panel viability, ATPlite luminescence, 48 h; series mostly up to 57.5 µM; further: on the % scale 0 is the no-effect control and ±100 the full control effect; nearly all actives have a fitted effect of over 55% in size
Summary of the method: (§3)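 48 h compound exposure at 37 C, 5% CO2; five-point qHTS. ATPlite luminescence readout of cell ATP.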

CAOV3 = assay: as above; details: Gynecologic cancer cell panel viability, ATPlite luminescence, 48 h; series mostly up to 57.5 µM
Summary of the method: as §3

CASKI = assay: as above; details: Gynecologic cancer cell panel viability, ATPlite luminescence, 48 h; series mostly up to 57.5 µM
Summary of the method: as §3

Es-2 = assay: as above; details: Gynecologic cancer cell panel viability, ATPlite luminescence, 48 h; series mostly up to 57.5 µM
Summary of the method: as §3

HeLa = assay: as above; details: Gynecologic cancer cell panel viability, ATPlite luminescence, 48 h; series mostly up to 57.5 µM
Summary of the method: as §3

Hek293T = assay: as above; details: Gynecologic cancer cell panel viability, ATPlite luminescence, 48 h, control line for the selectivity index; series mostly up to 57.5 µM
Summary of the method: as §3

OV90 = assay: as above; details: Gynecologic cancer cell panel viability, ATPlite luminescence, 48 h; series mostly up to 57.5 µM
Summary of the method: as §3

SKOV3 = assay: as above; details: Gynecologic cancer cell panel viability, ATPlite luminescence, 48 h; series mostly up to 57.5 µM
Summary of the method: as §3

JEG-3 = assay: as above; details: Gynecologic cancer cell panel viability, ATPlite luminescence, 48 h; series mostly up to 57.5 µM
Summary of the method: as §3

PA-1 = assay: as above; details: Gynecologic cancer cell panel viability, ATPlite luminescence, 48 h; series mostly up to 57.5 µM
Summary of the method: as §3

NIH3T3 [4] = assay: qHTS assay to identify novel small-molecules to repurpose for Merkel cell carcinoma treatment (AID 1296009); details: MCC and control cell lines, CellTiter-Glo viability, 72 h; series mostly up to 44.8 µM; further: nearly all actives have a fitted effect of over 60% in size
Summary of the method: as §2

COc1ccc2c(NC(=O)Nc3cccc(C(F)(F)F)n3)ccnc2c1
inactive: max response (CRL-7250) -17.8% | outcome (HaCat [1]) | outcome (KB-3-1) | max response (NIH3T3 [2]) -6.75% | outcome (HACAT [3]) | Potency (C33A) | Potency (CAOV3) | Potency (CASKI) | Potency (Es-2) | Potency (HeLa) | Potency (Hek293T) | Potency (OV90) | Potency (SKOV3)

CCCC(=O)C1(c2ccccc2)CCN(C(=O)[C@@H](Cc2ccc(OC)cc2)NC(=O)[C@@H](N)Cc2cncn2C)CC1
inactive: max response (CRL-7250) 3.05% | outcome (HaCat [1]) | max response (KB-3-1) -9.44% | max response (NIH3T3 [2]) -0.497% | outcome (HACAT [3]) | Potency (C33A) | Potency (CASKI) | Potency (Es-2) | Potency (HeLa) | Potency (Hek293T) | Potency (JEG-3) | Potency (OV90) | Potency (PA-1) | Potency (SKOV3)

CCC(CC)Nc1nc(C)c(-c2ccc(OC(F)(F)F)cc2OC)nc1OC
inactive: max response (CRL-7250) -15% | outcome (HaCat [1]) | max response (KB-3-1) 0.138% | max response (NIH3T3 [2]) 0.268% | outcome (HACAT [3]) | Potency (C33A) | Potency (CASKI) | Potency (Es-2) | Potency (HeLa) | Potency (Hek293T) | Potency (JEG-3) | Potency (OV90) | Potency (PA-1) | Potency (SKOV3)

CC(C)CCCCC(=O)N[C@@H](CO)C(=O)N[C@@H](CC(C)C)C(=O)[C@@]1(CO)CO1
inactive: max response (CRL-7250) -2.59% | outcome (HaCat [1]) | max response (KB-3-1) -12% | max response (NIH3T3 [2]) -2.24% | outcome (HACAT [3]) | Potency (C33A) | Potency (CASKI) | Potency (Es-2) | Potency (HeLa) | Potency (Hek293T) | Potency (JEG-3) | Potency (OV90) | Potency (SKOV3)

C=C1C(=O)O[C@@H]2[C@H]1CC[C@H](C)[C@]1(CCC(=O)O1)C2(C)O (some centres undefined)
inactive: max response (CRL-7250) -3% | outcome (HaCat [1]) | outcome (KB-3-1) | max response (NIH3T3 [2]) -19.6% | outcome (HACAT [3]) | Potency (C33A) | Potency (CAOV3) | Potency (CASKI) | Potency (Es-2) | Potency (HeLa) | Potency (JEG-3) | Potency (OV90) | Potency (PA-1) | Potency (SKOV3)

COc1ccc([C@H](Cc2ccncc2)c2ccccc2)cc1OC1CCCC1
inactive: max response (CRL-7250) -5.35% | outcome (HaCat [1]) | max response (KB-3-1) -4.42% | max response (NIH3T3 [2]) -22.8% | outcome (HACAT [3]) | Potency (C33A) | Potency (CASKI) | Potency (Es-2) | Potency (HeLa) | Potency (Hek293T) | Potency (JEG-3) | Potency (OV90) | Potency (PA-1) | Potency (SKOV3)

CN1CCC(c2cn(C)c3ccc(OS(=O)(=O)c4c(F)cccc4F)cc23)CC1
inactive: outcome (CRL-7250) | outcome (HaCat [1]) | max response (KB-3-1) -7.12% | max response (NIH3T3 [2]) 3.31% | outcome (HACAT [3]) | Potency (C33A) | Potency (CAOV3) | Potency (CASKI) | Potency (Es-2) | Potency (HeLa) | Potency (Hek293T) | Potency (JEG-3) | Potency (PA-1)

O=C(Nc1cccnc1)c1cc(-c2ccnc(F)c2)ccc1OCc1ccccc1
inactive: max response (CRL-7250) -1.07% | outcome (HaCat [1]) | max response (KB-3-1) 6.84% | max response (NIH3T3 [2]) 4.92% | outcome (HACAT [3]) | Potency (C33A) | Potency (CASKI) | Potency (Es-2) | Potency (HeLa) | Potency (Hek293T) | Potency (JEG-3) | Potency (OV90) | Potency (PA-1)

CC(C)OC(=O)N1CCC(Oc2ncnc3c2cnn3-c2ccc(S(C)(=O)=O)cc2F)CC1
inactive: outcome (CRL-7250) | outcome (HaCat [1]) | max response (KB-3-1) -25.6% | max response (NIH3T3 [2]) -1.21% | outcome (HACAT [3]) | Potency (C33A) | Potency (CAOV3) | Potency (CASKI) | Potency (Es-2) | Potency (HeLa) | Potency (JEG-3) | Potency (OV90) | Potency (PA-1) | Potency (SKOV3)

C=C1CC[C@H]2C(=C)CC[C@H]3C(=C)C(=O)O[C@@H]3[C@@H]12
inactive: max response (CRL-7250) -11.6% | outcome (HaCat [1]) | max response (KB-3-1) -8.05% | max response (NIH3T3 [2]) -3.18% | outcome (HACAT [3]) | Potency (C33A) | Potency (CASKI) | Potency (Es-2) | Potency (HeLa) | Potency (Hek293T) | Potency (JEG-3) | Potency (OV90) | Potency (PA-1) | Potency (SKOV3)

CC(C)(C)Sc1c(CC(C)(C)C(=O)O)n(Cc2ccc(Cl)cc2)c2ccc(OCc3ccc4ccccc4n3)cc12
inactive: max response (CRL-7250) -0.604% | outcome (HaCat [1]) | outcome (KB-3-1) | max response (NIH3T3 [2]) 1.54% | outcome (HACAT [3]) | Potency (C33A) | Potency (Es-2) | Potency (HeLa) | Potency (Hek293T) | Potency (JEG-3) | Potency (OV90) | Potency (PA-1)

COc1ccc(NC(=O)c2ccc(-c3ccc(-c4nnc(C)o4)cc3C)cc2)cc1N1CCN(C)CC1
inactive: max response (CRL-7250) 2.13% | outcome (HaCat [1]) inactive; activator | max response (KB-3-1) 2.03% | max response (NIH3T3 [2]) -14.5% | outcome (HACAT [3]) inactive; activator | Potency (C33A) | Potency (CASKI) | Potency (Es-2) | Potency (HeLa) | Potency (Hek293T) | Potency (JEG-3) | Potency (OV90) | Potency (SKOV3)

CC(=O)C=C=C1C(C)(C)CC(O)CC1(C)O[C@@H]1O[C@H](CO[C@H]2OC[C@](O)(CO)[C@H]2O)[C@@H](O)[C@H](O)[C@H]1O (some centres undefined)
inactive: max response (CRL-7250) -2.66% | outcome (HaCat [1]) | outcome (KB-3-1) | max response (NIH3T3 [2]) 1.53% | outcome (HACAT [3]) inactive [at 17.4 µM] | Potency (C33A) | Potency (CASKI) | Potency (Es-2) | Potency (HeLa) | Potency (Hek293T) | Potency (JEG-3) | Potency (OV90) | Potency (PA-1)

CO[C@H]1O[C@@H]2O[C@@]3(C)CCC4[C@H](C)CCC([C@H]1C)[C@]42OO3 (some centres undefined)
inactive: outcome (CRL-7250) | max response (HaCat [1]) -12.1% | outcome (KB-3-1) | outcome (NIH3T3 [2]) | Potency (NIH3T3 [4]) | Potency (C33A) | Potency (CAOV3) | Potency (CASKI) | Potency (Es-2) | Potency (HeLa) | Potency (Hek293T) | Potency (JEG-3) | Potency (OV90) | Potency (PA-1) | Potency (SKOV3)
